For 40 sequences, binding signal results are on record in PMC12820563, “FoxP3 forms a head-to-head dimer in vivo and stabilizes its multimerization on adjacent microsatellites”.

The full ranking holds about 16,000 sequences; the median of “rpm ratio (pull-down/input)” is about 0.5, and the highest 2% start at about 5.5. This is one part of a sample in which the highest values are shown more often than they occur.

The test deals with T1, MBP-FoxP3dN (Mus musculus, UniProt Q99JB6 188-423).
T1 sequence: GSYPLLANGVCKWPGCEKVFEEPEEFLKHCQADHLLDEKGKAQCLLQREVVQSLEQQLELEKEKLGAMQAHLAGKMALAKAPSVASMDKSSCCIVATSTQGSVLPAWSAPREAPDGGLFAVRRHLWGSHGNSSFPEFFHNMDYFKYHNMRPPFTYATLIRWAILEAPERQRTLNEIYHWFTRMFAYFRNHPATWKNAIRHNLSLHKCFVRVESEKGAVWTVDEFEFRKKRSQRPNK
The test can be described thus: PD-seq (MBP pull-down with sequencing); 20 mM Tris-HCl pH 7.5, 100 mM NaCl, 1.5 mM MgCl2, 0.4 uM protein, 0.1 uM dsDNA library, 30 min, room temperature, amylose pull-down; high values mean tight binding. The settings on record: protein: recombinant; tags: His6-MBP; chain copies: 2; dsDNA, one strand shown. The method in brief: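 His6-MBP-tagged mouse FoxP3 or FoxP1 fragment lacking the N-terminus, expressed in E. coli, was mixed at 0.4 µM with 0.1 µM Klenow-filled double-stranded degenerate DNA library. Incubation was 30 min at room temperature in Tris pH 7.5 buffer with NaCl and MgCl2. Complexes were caught on amylose resin and washed three times; DNA was released with proteinase K, PCR-barcoded and Illumina-sequenced. Binding is reads-per-million enrichment, pull-down over input, with replicates pooled.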
Regarding “GATGATTGTTCTCCCAGCTGATGAATTTGACGTATCGAGTAAACAAATTTTCCTAATCTTTCTGTTCAAGCGCCATCTAC”, the binding signal was 1.27 RPM ratio (pull-down/input).
In the case of “GATGATTGTTCTCCCAGCTGATGAATTTTTTGTCTCGAGTAAACAAATTTTCCTAATCTTTCTGTTCAAGCGCCATCTAC” it was 0.367 RPM ratio (pull-down/input).
For “GATGATTGTTCTCCCAGCTGATGAATTCGAGATATCGAGTAAACAAATTTTCCTAATCTTTCTGTTCAAGCGCCATCTAC”, the binding signal was 0.404 RPM ratio (pull-down/input).
Take “GATGATTGTTCTCCCAGCTGATGAATTCTGTATATCGAGTAAACAAATTTTCCTAATCTTTCTGTTCAAGCGCCATCTAC”: the binding signal is 5.72 RPM ratio (pull-down/input).
For “GATGATTGTTCTCCCAGCTGATGAATTGTGCTTGTCGAGTAAACAAATTTTCCTAATCTTTCTGTTCAAGCGCCATCTAC”, the binding signal is 5.16 RPM ratio (pull-down/input).
To “GATGATTGTTCTCCCAGCTGATGAATTATTTGACTCGAGTAAACAAATTTTCCTAATCTTTCTGTTCAAGCGCCATCTAC” belongs 0.481 RPM ratio (pull-down/input); to “GATGATTGTTCTCCCAGCTGATGAATTCCGCATGTCGAGTAAACAAATTTTCCTAATCTTTCTGTTCAAGCGCCATCTAC”, 5.82 RPM ratio (pull-down/input); to “GATGATTGTTCTCCCAGCTGATGAATTGACGTCTTCGAGTAAACAAATTTTCCTAATCTTTCTGTTCAAGCGCCATCTAC”, 0.448 RPM ratio (pull-down/input).
For the sequence “GATGATTGTTCTCCCAGCTGATGAATTGCATTCTTCGAGTAAACAAATTTTCCTAATCTTTCTGTTCAAGCGCCATCTAC”, the binding signal was 4.62 RPM ratio (pull-down/input).
In the case of “GATGATTGTTCTCCCAGCTGATGAATTTAGCAGCTCGAGTAAACAAATTTTCCTAATCTTTCTGTTCAAGCGCCATCTAC”, the binding signal is 1.72 RPM ratio (pull-down/input).
In the case of “GATGATTGTTCTCCCAGCTGATGAATTGCTAAAATCGAGTAAACAAATTTTCCTAATCTTTCTGTTCAAGCGCCATCTAC” it was 0.394 RPM ratio (pull-down/input).
On to “GATGATTGTTCTCCCAGCTGATGAATTTGCTTTATCGAGTAAACAAATTTTCCTAATCTTTCTGTTCAAGCGCCATCTAC”, for which the binding signal is 3.94 RPM ratio (pull-down/input).
To “GATGATTGTTCTCCCAGCTGATGAATTACCACTGTCGAGTAAACAAATTTTCCTAATCTTTCTGTTCAAGCGCCATCTAC” belongs 0.41 RPM ratio (pull-down/input); to “GATGATTGTTCTCCCAGCTGATGAATTTAAGCATTCGAGTAAACAAATTTTCCTAATCTTTCTGTTCAAGCGCCATCTAC”, 5.65 RPM ratio (pull-down/input); to “GATGATTGTTCTCCCAGCTGATGAATTTATGATATCGAGTAAACAAATTTTCCTAATCTTTCTGTTCAAGCGCCATCTAC”, 1.11 RPM ratio (pull-down/input).
With “GATGATTGTTCTCCCAGCTGATGAATTGGACCATTCGAGTAAACAAATTTTCCTAATCTTTCTGTTCAAGCGCCATCTAC”, the binding signal is 0.374 RPM ratio (pull-down/input).
With “GATGATTGTTCTCCCAGCTGATGAATTTGCAGCTTCGAGTAAACAAATTTTCCTAATCTTTCTGTTCAAGCGCCATCTAC”, the binding signal was 1.22 RPM ratio (pull-down/input).
With “GATGATTGTTCTCCCAGCTGATGAATTTTGTATATCGAGTAAACAAATTTTCCTAATCTTTCTGTTCAAGCGCCATCTAC”, the binding signal is 7.43 RPM ratio (pull-down/input).
In the case of “GATGATTGTTCTCCCAGCTGATGAATTCCTGCATTCGAGTAAACAAATTTTCCTAATCTTTCTGTTCAAGCGCCATCTAC” it was 5.61 RPM ratio (pull-down/input); in that of “GATGATTGTTCTCCCAGCTGATGAATTTTTGTTTTCGAGTAAACAAATTTTCCTAATCTTTCTGTTCAAGCGCCATCTAC”, 2.51 RPM ratio (pull-down/input).
In the case of “GATGATTGTTCTCCCAGCTGATGAATTGGCATCTTCGAGTAAACAAATTTTCCTAATCTTTCTGTTCAAGCGCCATCTAC” it was 4.07 RPM ratio (pull-down/input); in that of “GATGATTGTTCTCCCAGCTGATGAATTCTGTATCTCGAGTAAACAAATTTTCCTAATCTTTCTGTTCAAGCGCCATCTAC”, 4.93 RPM ratio (pull-down/input); in that of “GATGATTGTTCTCCCAGCTGATGAATTGGCCACGTCGAGTAAACAAATTTTCCTAATCTTTCTGTTCAAGCGCCATCTAC”, 0.526 RPM ratio (pull-down/input).
Regarding “GATGATTGTTCTCCCAGCTGATGAATTCGTGTTGTCGAGTAAACAAATTTTCCTAATCTTTCTGTTCAAGCGCCATCTAC”, the binding signal is 2.75 RPM ratio (pull-down/input).
Turning to “GATGATTGTTCTCCCAGCTGATGAATTAATTGTCTCGAGTAAACAAATTTTCCTAATCTTTCTGTTCAAGCGCCATCTAC”, the binding signal was 3.16 RPM ratio (pull-down/input).
Turning to “GATGATTGTTCTCCCAGCTGATGAATTGCCTGTGTCGAGTAAACAAATTTTCCTAATCTTTCTGTTCAAGCGCCATCTAC”, the binding signal was 0.881 RPM ratio (pull-down/input).
As to “GATGATTGTTCTCCCAGCTGATGAATTCAGCTGTTCGAGTAAACAAATTTTCCTAATCTTTCTGTTCAAGCGCCATCTAC”, the binding signal is 1.19 RPM ratio (pull-down/input).
Turning to “GATGATTGTTCTCCCAGCTGATGAATTTTACGCCTCGAGTAAACAAATTTTCCTAATCTTTCTGTTCAAGCGCCATCTAC”, the binding signal is 0.506 RPM ratio (pull-down/input).
For the sequence “GATGATTGTTCTCCCAGCTGATGAATTTGTATGTTCGAGTAAACAAATTTTCCTAATCTTTCTGTTCAAGCGCCATCTAC”, the binding signal is 6.63 RPM ratio (pull-down/input).
Consider “GATGATTGTTCTCCCAGCTGATGAATTTGACGCATCGAGTAAACAAATTTTCCTAATCTTTCTGTTCAAGCGCCATCTAC”, for which the binding signal was 1.22 RPM ratio (pull-down/input).
As to “GATGATTGTTCTCCCAGCTGATGAATTTTTTGCATCGAGTAAACAAATTTTCCTAATCTTTCTGTTCAAGCGCCATCTAC”, the binding signal is 1.37 RPM ratio (pull-down/input).
For “GATGATTGTTCTCCCAGCTGATGAATTCCCCATGTCGAGTAAACAAATTTTCCTAATCTTTCTGTTCAAGCGCCATCTAC”, the binding signal is 0.259 RPM ratio (pull-down/input).
Consider “GATGATTGTTCTCCCAGCTGATGAATTTATGTTGTCGAGTAAACAAATTTTCCTAATCTTTCTGTTCAAGCGCCATCTAC”, for which the binding signal is 4.93 RPM ratio (pull-down/input).
In the case of “GATGATTGTTCTCCCAGCTGATGAATTTAAGGTGTCGAGTAAACAAATTTTCCTAATCTTTCTGTTCAAGCGCCATCTAC” it was 0.772 RPM ratio (pull-down/input); in that of “GATGATTGTTCTCCCAGCTGATGAATTGTTAGTTTCGAGTAAACAAATTTTCCTAATCTTTCTGTTCAAGCGCCATCTAC”, 4.23 RPM ratio (pull-down/input); in that of “GATGATTGTTCTCCCAGCTGATGAATTGTCTTCTTCGAGTAAACAAATTTTCCTAATCTTTCTGTTCAAGCGCCATCTAC”, 0.478 RPM ratio (pull-down/input).
In the case of “GATGATTGTTCTCCCAGCTGATGAATTATTGGAGTCGAGTAAACAAATTTTCCTAATCTTTCTGTTCAAGCGCCATCTAC”, the binding signal is 0.296 RPM ratio (pull-down/input).
As to “GATGATTGTTCTCCCAGCTGATGAATTTTGTTCTTCGAGTAAACAAATTTTCCTAATCTTTCTGTTCAAGCGCCATCTAC”, the binding signal is 1.21 RPM ratio (pull-down/input).
Consider “GATGATTGTTCTCCCAGCTGATGAATTCTGTTTTTCGAGTAAACAAATTTTCCTAATCTTTCTGTTCAAGCGCCATCTAC”, for which the binding signal was 5.51 RPM ratio (pull-down/input).
In the case of “GATGATTGTTCTCCCAGCTGATGAATTGCTACCATCGAGTAAACAAATTTTCCTAATCTTTCTGTTCAAGCGCCATCTAC” it was 0.894 RPM ratio (pull-down/input).
